Reference: the supplement of paper PMC11732987, “Enantioselective OTUD7B fragment discovery through chemoproteomics screening and high-throughput optimisation” (Communications Chemistry, 2025)

How the values were obtained:
Assay in all cases: log2 ratio of Biotin-Ahx-Ub-VS probe labelling (fragment/DMSO); higher = less target engagement (more negative = stronger competition), active = hit call of the paper (q ≤ 0.05, log2 ratio ≤ -1)
Conditions in all cases: compound concentration: 200 uM; treatment time: 3 h
OTUD6B = target: T1, OTUD6B (UniProt Q8N6M0)
T1 sequence (whole entry): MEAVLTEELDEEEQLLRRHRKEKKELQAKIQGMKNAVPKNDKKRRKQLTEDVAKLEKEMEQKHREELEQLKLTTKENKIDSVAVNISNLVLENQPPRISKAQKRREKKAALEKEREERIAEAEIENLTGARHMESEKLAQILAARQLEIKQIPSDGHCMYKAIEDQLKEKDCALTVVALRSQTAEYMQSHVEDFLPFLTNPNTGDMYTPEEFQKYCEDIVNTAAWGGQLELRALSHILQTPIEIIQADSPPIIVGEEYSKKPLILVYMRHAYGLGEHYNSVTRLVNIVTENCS
Summary of the method: (§1)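 Using Biotin-Ahx-Ub-VS at 0.5 µM final for 1 h, DUBs were labelled in HEK293T lysate (495 µg per sample) that had first been treated in triplicate with fragment at 200 µM or vehicle for 3 h. NeutrAvidin enrichment, LysC and trypsin digestion and diaPASEF LC-MS/MS followed. Spectronaut label-free quantities were global-median-normalised. Values are average log2 fragment/vehicle ratios by unpaired t-test, using proteins with ≥2 unique peptides.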

OTUD7B = target: T2, OTUD7B (UniProt Q6GQQ9)
T2 sequence (whole entry): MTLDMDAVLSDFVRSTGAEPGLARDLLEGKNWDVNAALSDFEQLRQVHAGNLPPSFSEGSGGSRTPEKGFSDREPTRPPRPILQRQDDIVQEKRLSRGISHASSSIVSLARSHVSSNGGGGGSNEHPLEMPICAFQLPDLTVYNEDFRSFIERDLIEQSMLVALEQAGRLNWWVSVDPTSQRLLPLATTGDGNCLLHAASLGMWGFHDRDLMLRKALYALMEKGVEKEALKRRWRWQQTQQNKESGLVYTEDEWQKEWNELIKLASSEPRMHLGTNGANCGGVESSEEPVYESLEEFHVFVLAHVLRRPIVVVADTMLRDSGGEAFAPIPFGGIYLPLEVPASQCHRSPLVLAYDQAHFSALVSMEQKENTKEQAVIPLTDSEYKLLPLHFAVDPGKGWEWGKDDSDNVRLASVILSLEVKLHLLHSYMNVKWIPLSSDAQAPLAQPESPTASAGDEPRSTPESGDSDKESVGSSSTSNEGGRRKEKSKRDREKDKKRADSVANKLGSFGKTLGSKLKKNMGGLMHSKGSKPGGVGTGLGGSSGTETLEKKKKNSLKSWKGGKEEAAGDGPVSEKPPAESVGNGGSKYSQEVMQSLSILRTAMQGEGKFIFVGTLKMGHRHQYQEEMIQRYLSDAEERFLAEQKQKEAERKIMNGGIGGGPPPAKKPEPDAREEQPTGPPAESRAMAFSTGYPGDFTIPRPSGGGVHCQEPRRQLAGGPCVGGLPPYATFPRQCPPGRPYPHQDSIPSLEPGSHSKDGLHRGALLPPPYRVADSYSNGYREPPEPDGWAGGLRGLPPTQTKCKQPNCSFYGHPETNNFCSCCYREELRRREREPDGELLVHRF
Summary of the method: as §1

PRPF8 = PRPF8 (UniProt Q6P2Q9)
Summary of the method: as §1

PSMD7 = target: T3, PSMD7 (UniProt P51665)
T3 sequence (whole entry): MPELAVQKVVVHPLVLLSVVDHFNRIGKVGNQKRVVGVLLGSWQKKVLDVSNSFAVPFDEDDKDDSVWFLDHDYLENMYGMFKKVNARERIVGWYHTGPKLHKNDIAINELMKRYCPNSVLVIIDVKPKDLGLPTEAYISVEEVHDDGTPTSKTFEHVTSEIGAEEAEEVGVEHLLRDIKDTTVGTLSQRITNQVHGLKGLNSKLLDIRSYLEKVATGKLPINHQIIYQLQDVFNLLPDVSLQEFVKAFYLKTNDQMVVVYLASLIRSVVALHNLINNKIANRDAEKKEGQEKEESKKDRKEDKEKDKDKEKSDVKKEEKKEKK
Summary of the method: as §1

UCHL1 = UCHL1 (UniProt P09936)
Summary of the method: as §1

UCHL3 = target: T4, UCHL3 (UniProt P15374)
T4 sequence (whole entry): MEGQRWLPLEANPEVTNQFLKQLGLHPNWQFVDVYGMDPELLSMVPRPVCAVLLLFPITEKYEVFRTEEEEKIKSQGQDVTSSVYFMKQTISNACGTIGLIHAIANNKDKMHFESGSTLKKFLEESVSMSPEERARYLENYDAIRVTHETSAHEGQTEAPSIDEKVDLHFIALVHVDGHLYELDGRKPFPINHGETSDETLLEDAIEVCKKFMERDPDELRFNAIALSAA
Summary of the method: as §1

UCHL5 = target: T5, UCHL5 (UniProt Q9Y5K5)
T5 sequence (whole entry): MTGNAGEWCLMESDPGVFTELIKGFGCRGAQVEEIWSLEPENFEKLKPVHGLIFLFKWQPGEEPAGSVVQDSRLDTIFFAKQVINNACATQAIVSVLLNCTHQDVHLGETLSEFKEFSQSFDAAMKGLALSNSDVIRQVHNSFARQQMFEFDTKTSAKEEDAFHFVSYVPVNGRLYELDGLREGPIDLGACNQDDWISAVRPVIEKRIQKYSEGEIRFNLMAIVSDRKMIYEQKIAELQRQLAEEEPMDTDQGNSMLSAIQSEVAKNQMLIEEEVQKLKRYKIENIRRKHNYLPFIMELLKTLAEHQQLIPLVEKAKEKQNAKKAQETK
Summary of the method: as §1

USP10 = USP10 (UniProt Q14694)
Summary of the method: as §1

USP15 = target: T6, USP15 (UniProt Q9Y4E8)
T6 sequence (whole entry): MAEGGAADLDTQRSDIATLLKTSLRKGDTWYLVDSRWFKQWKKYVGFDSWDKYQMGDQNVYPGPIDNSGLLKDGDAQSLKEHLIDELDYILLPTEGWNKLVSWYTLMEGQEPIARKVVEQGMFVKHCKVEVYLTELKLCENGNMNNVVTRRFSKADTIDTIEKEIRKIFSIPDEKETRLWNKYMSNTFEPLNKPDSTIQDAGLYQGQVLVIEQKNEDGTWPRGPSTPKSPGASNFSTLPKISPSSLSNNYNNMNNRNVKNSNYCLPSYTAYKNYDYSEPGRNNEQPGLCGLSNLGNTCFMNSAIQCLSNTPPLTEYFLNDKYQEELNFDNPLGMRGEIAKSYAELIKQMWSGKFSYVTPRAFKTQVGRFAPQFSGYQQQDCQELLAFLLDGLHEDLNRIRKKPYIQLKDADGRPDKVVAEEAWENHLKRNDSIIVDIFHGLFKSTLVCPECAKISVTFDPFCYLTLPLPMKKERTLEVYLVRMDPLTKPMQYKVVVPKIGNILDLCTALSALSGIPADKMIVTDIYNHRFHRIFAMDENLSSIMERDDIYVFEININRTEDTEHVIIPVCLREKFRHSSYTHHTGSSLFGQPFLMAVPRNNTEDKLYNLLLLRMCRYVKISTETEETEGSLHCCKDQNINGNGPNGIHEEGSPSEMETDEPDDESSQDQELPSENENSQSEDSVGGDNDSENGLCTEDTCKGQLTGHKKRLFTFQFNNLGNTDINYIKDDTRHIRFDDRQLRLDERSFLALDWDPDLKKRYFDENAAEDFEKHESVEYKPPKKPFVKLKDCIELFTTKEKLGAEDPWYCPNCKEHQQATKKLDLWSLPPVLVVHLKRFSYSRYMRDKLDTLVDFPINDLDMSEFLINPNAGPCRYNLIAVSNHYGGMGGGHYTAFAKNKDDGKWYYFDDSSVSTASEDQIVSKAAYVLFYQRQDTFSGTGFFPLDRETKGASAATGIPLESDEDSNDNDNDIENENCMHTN
Summary of the method: as §1

USP16 = USP16 (UniProt Q9Y5T5)
Summary of the method: as §1

Measured: log2 ratio of Biotin-Ahx-Ub-VS probe labelling

Chain of UCHL1 (P09936 whole entry, looked up): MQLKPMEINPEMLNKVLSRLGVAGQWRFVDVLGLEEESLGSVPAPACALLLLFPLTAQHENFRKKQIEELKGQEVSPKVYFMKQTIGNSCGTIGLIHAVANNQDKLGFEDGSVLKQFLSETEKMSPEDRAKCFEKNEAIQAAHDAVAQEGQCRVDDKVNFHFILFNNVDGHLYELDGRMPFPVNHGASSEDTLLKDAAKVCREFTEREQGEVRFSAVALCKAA
Chain of USP10 (Q14694 whole entry): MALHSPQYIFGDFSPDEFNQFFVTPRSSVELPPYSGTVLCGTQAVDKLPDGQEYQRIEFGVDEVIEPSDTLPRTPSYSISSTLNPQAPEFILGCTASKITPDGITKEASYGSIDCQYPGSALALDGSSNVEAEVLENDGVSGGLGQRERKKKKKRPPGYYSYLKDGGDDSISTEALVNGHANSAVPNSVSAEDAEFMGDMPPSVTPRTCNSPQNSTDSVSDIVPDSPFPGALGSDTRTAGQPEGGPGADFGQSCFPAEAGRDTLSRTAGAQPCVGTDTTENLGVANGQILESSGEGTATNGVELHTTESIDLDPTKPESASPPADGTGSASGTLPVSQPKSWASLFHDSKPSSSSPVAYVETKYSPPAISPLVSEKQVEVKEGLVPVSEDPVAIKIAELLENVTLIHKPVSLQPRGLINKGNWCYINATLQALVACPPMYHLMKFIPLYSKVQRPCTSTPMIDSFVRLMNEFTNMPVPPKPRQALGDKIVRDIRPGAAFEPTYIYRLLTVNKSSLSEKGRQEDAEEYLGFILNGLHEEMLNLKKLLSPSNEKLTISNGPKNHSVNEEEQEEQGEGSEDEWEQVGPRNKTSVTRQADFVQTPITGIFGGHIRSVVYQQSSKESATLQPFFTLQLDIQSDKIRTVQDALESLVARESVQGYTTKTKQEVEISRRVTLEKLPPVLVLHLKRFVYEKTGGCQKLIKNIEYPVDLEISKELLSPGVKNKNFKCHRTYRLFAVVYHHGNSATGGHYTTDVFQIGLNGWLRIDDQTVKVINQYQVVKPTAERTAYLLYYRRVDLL
Chain of USP16 (Q9Y5T5 whole entry, looked up): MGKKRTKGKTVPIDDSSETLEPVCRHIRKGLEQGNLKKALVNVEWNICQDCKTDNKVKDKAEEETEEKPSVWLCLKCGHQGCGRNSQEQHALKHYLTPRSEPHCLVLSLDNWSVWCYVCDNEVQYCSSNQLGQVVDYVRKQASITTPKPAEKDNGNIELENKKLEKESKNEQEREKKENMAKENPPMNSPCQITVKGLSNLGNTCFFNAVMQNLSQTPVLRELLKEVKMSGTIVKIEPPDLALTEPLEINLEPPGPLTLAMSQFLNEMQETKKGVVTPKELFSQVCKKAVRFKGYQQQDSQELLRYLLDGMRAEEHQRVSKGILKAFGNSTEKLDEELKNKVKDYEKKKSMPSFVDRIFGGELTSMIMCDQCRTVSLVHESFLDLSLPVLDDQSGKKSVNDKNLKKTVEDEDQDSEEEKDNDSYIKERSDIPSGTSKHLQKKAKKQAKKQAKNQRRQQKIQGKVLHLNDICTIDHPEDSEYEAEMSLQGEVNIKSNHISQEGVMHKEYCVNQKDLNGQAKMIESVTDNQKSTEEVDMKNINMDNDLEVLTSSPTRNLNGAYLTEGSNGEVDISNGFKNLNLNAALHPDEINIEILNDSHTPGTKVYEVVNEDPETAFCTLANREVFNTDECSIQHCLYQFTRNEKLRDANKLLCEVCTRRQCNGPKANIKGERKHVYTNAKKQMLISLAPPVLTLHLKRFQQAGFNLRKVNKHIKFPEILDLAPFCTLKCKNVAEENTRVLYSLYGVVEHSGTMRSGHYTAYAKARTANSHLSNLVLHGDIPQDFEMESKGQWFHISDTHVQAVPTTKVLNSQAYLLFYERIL

CC(NC(=O)CCl)c1csc(-c2ccccc2)n1.Cl (stereo not given)
active: OTUD7B -1.07 | UCHL1 -1.3 | USP16 -1.03
inactive: OTUD6B -0.597 | PRPF8 -0.0372 | PSMD7 -0.175 | UCHL3 -0.457 | UCHL5 -0.71 | USP10 -0.126 | USP15 -0.386
